Measured potencies and affinities stand elsewhere. Activity calls are given as the source filed them. No rule for the calls is given here.
Experiment: A549 cell cytotoxicity, dose response, cytotoxicity control, plate reader, dry powder, set 6 (AID 743312)

Structure (SMILES) | outcome
Cc1cccc(OCCn2c(=S)[nH]c3c(F)cccc32)c1 | inactive
Clc1ccc(OCCn2cnc3ccccc32)cc1 | inactive
COc1ccc(OCCn2cnc3ccccc32)cc1 | inactive
OCc1nc2ccccc2n1CCOc1ccccc1 | inactive
CCCCc1nc2ccccc2n1CCOc1ccccc1 | inactive
S=c1[nH]c2cc(Cl)ccc2n1CCOc1ccccc1 | inactive
CSc1nc2ccccc2n1CCOc1ccc(C)cc1 | inactive
CC(C)Oc1ccc(OCCn2cnc3ccccc32)cc1 | inactive
COCc1nc2ccccc2n1CCOc1ccc(C(C)(C)C)cc1 | inactive
Clc1ccccc1OCCn1cnc2ccccc21 | inactive
CC(C)Oc1cccc(OCCn2cnc3ccccc32)c1 | inactive
c1ccc(COc2ccc(OCCn3cnc4ccccc43)cc2)cc1 | inactive
COc1cccc(OCCn2cnc3ccccc32)c1 | inactive
CCCc1nc2ccccc2n1CCOc1ccccc1 | inactive
c1ccc2c(c1)ncn2CCOc1ccc2c(c1)CCC2 | inactive
COc1ccccc1OCCn1c(SC)nc2ccccc21 | inactive
CC(C)Oc1ccc(OCCn2c(=S)[nH]c3ccccc32)cc1 | inactive
CS(=O)(=O)c1ccc(OCCn2cnc3ccccc32)cc1 | inactive
CSc1nc2ccccc2n1CCOc1ccccc1 | inactive
COc1cc(C)ccc1OCCn1cnc2ccccc21 | inactive
CCc1nc2ccccc2n1CCOc1ccccc1 | inactive

Structure (SMILES) | outcome
Cc1ccc2c(c1)[nH]c(=S)n2CCOc1ccccc1 | inactive
CC(C)(C)c1ccc(OCCn2cnc3ccccc32)c(Cl)c1 | inactive
CSc1nc2ccccc2n1CCOc1cc(C)ccc1C(C)C | inactive
Cc1ccccc1OCCn1cnc2ccccc21 | inactive
Cc1cc2ncn(CCOc3ccccc3)c2cc1C | inactive
CCSc1nc2ccccc2n1CCOc1ccccc1 | inactive
COc1ccccc1OCCn1c(=S)[nH]c2ccccc21 | inactive
O=S(=O)(c1ccc(OCCn2cnc3ccccc32)cc1)N1CCOCC1 | inactive
Fc1ccc(OCCn2c(=S)[nH]c3ccccc32)cc1 | inactive
Cc1ccc(C(C)C)c(OCCn2c(N)nc3ccccc32)c1 | inactive
FC(F)(F)c1cccc(OCCn2cnc3ccccc32)c1 | inactive
Cc1ccc(OCCn2cnc3ccccc32)c(C)c1 | inactive
Cc1cccc(OCCn2c(=S)[nH]c3ccccc32)c1 | inactive
Cc1cccc(OCCn2cnc3ccccc32)c1 | inactive
Cc1ccc(OCCn2cnc3cc(C)c(C)cc32)cc1 | inactive
Fc1cccc2c1[nH]c(=S)n2CCOc1ccccc1 | inactive
Fc1ccc2c(c1)[nH]c(=S)n2CCOc1ccccc1 | inactive
Cc1ccc(C(C)C)c(OCCn2c(NC#N)nc3ccccc32)c1 | inactive
Cc1cccc(OCCn2c(=S)[nH]c3cc(F)ccc32)c1 | inactive
Clc1ccc(OCCn2cnc3ccccc32)c(Cl)c1 | inactive

— PubChem BioAssay AID743312 (Broad Institute, 2014)
